Calls of active or inactive are those of the source. Unless noted, no rule for the calls is given here.
Tests used:
[1] = reduced mouse 2C T cell binding to pMHC/ICAM-1 vesicles – MLPCN validation set, flow cytometry, LFA-1/ICAM-1 modulator project, pilot screen (AID 2523;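 active = response below a set limit, under 55% cells CD8-positive and vesicle-bound, and CD8 cells' 90th-percentile brightness under 279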;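 as to vesicle binding response: mean PE anti-B7-1 fluorescence of CD8+ cells relative to row control; 100% = QL9-loaded vesicles with DMSO vehicle in the same plate row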); settings: 2C mouse CD8+ T cells, at 7 µM, stronger effect = lower value; double positive events: measured here: CD8+/vesicle+ event percentage
[2] = molecular target: Integrin beta-1 (Homo sapiens) + Integrin alpha-4 (Homo sapiens) (UniProt P13612+P05556); assay: alpha4beta1 integrin LIBS antibody binding reduction – U937 cells, HUTS-21 mAb, flow cytometry, validation set, VLA-4 allosteric modulator project, pilot screen (AID 2674;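 active = inhibition above 50%, about 3 SD of the validation set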;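 also: antibody binding induced by the VLA-4 ligand LDV present at three times its Kd; 0% = LDV ligand with antibody and no compound and 100% = antibody without LDV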); settings: HUTS-21 LIBS mAb binding, at 6.7 µM, stronger effect = higher value
[3] = calorie-restriction mimetic ROS inhibitors, yeast – validation compound set, pilot screen (AID 2706;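 active = superoxide response below 65% of plate, a cut near 3 SD across the whole screen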;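 also: yeast exposed to compound for one week at 30 degrees C before staining; 100% = mean of all compound wells on the same plate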); settings: S. cerevisiae aging, superoxide DHE fluorescence; at 10 µM; stronger effect = lower value
[4] = molecular target: Beta-adrenergic receptor kinase 1 (Homo sapiens) (UniProt P25098); assay: GRK2 binders displacing RNA aptamer, biochemical, validation, human GRK2, bead flow cytometry (AID 488806;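 active = aptamer binding inhibition above 30%, about 3 SD of noise from non-fluorescent compounds; inactive = inhibition at or below 30%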); settings: bead-bound GRK2, FAM-aptamer displacement, at 10 µM, stronger effect = higher value
[5] = molecular target: AP-2 complex subunit beta (Homo sapiens) (UniProt P63010); assay: beta-arrestin/AP2 interaction blockers – biochemical, validation set, GST-AP2 beads, flow cytometry, pilot screen (AID 504541;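 active = inhibition above 54%, about 3 SD of non-fluorescent compounds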;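 also: AP2 carries R879A mutation and is captured from E. coli lysate; bead-bound FITC arrestin peptide fluorescence measuring arrestin peptide binding to AP2; 0% = DMSO wells and 100% = excess unlabeled arrestin peptide control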); settings: FITC arrestin peptide, at 10 µM, stronger effect = higher value
[6] = cytosolic pH regulators acting via V-ATPase – S. cerevisiae, pHLuorin, HTS validation (AID 504600; in the data active = response above about 15%;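 also: plate controls were DMSO for no effect and reference compound for full effect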); settings: V-ATPase proton transport, at 10 µM, stronger effect = higher value
[7] = test system: anti-desmoglein-3 scFv antibody binding to human DSG3; assay: blockers of pathogenic pemphigus antibody–desmoglein-3 binding – biochemical, validation compound set, bead-based, flow cytometry, pilot screen (AID 588368;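 active = binding below the plate cutoff, the plate median minus 3 SD, with a reading above zero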;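 also: signal is the median channel fluorescence of bead-bound GFP antibody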); settings: Protein G beads, DSG3-Fc, scFv-GFP binding, at 10 µM, stronger effect = lower value
[8] = test system: Botulinum neurotoxin type F light chain protease (Clostridium botulinum); assay: Clostridium botulinum type F light chain protease inhibitors, microsphere substrate cleavage, validation (AID 588459); settings: multiplex microsphere protease substrate cleavage assay, flow cytometry; at 10 µM; stronger effect = higher value
[9] = molecular target: Botulinum neurotoxin type A (Clostridium botulinum) (UniProt P0DPI0); assay: BoNT/A light chain protease inhibitors, biochemical, multiplex microsphere flow cytometry, validation set (AID 588460); settings: at 10 µM, stronger effect = higher value
[10] = molecular target: Lethal factor (Bacillus anthracis) (UniProt P15917); assay: Bacillus anthracis lethal factor inhibition, microsphere flow cytometry protease assay, validation at 10 µM (AID 588461); settings: multiplex microsphere protease cleavage assay, stronger effect = higher value
[11] = Nile Red efflux blockade in pump-expressing yeast – validation compound set, multiplex, phenotypic, pilot screen (AID 588506;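 active = efflux inhibition above 0.42, the validation set average plus 4 SD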;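 also: Nile Red retained in cells so higher fluorescence means more efflux inhibition; 0 = negative control wells and 1 = enniatin B 25 µM full block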); settings: S. cerevisiae pump-expressing triplex, Nile Red efflux flow cytometry; at 10 µM; stronger effect = higher value
[12] = molecular target: ATP-binding cassette sub-family B member 6 (Homo sapiens) (UniProt Q9NP58); assay: blockers of ABCB6-driven porphyrin uptake – K562-ABCB6 cells, flow cytometry, validation set, pilot screen (AID 588550;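 active = inhibition above the screen-wide mean plus 3 SD, about 51%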;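 also: 0% = DMSO wells and 100% = benzethonium chloride 70 µM positive control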); settings: K562-ABCB6 porphyrin accumulation, 1 h, at 10 µM, stronger effect = higher value
[13] = AML differentiation inducers, ER-HoxA9 marrow cells – cell-based, GFP/MAC1 double positive, flow cytometry, validation set, primary screen (AID 588685;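 active = differentiation response of at least 50%, scaled between solvent and reference control, from cells with both markers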;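 also: compound exposure lasts four days before antibody staining and flow analysis; 0% = DMSO wells and 100% = 5 µM fulvestrant positive control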); settings: stronger effect = higher value

Chain of AP-2 complex subunit beta (Homo sapiens) (P63010 whole entry, looked up, one chain of several): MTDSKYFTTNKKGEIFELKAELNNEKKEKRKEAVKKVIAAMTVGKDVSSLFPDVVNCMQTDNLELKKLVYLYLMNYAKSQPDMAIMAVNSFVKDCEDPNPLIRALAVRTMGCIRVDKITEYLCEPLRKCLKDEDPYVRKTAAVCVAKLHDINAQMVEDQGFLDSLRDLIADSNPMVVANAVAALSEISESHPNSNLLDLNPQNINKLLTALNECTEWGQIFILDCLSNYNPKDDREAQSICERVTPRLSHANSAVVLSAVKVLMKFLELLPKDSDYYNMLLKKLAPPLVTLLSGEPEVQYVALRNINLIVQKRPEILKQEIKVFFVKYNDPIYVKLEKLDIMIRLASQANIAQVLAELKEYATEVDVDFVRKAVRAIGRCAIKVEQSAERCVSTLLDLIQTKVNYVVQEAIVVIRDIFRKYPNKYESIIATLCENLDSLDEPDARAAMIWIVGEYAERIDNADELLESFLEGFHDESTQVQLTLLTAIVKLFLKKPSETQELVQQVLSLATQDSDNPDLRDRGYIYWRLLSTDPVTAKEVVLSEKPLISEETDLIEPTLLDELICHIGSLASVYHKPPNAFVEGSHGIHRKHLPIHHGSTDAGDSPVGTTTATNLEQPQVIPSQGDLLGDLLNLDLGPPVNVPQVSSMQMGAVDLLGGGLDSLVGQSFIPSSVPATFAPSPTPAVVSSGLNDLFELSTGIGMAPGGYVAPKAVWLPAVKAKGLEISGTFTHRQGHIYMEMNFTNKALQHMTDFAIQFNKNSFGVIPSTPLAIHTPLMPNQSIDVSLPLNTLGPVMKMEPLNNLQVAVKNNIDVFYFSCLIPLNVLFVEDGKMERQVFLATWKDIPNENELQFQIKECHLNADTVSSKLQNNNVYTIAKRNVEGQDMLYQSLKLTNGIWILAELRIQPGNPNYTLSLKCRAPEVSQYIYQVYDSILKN
Chain of Integrin beta-1 (Homo sapiens) + Integrin alpha-4 (Homo sapiens) (P05556 whole entry, looked up): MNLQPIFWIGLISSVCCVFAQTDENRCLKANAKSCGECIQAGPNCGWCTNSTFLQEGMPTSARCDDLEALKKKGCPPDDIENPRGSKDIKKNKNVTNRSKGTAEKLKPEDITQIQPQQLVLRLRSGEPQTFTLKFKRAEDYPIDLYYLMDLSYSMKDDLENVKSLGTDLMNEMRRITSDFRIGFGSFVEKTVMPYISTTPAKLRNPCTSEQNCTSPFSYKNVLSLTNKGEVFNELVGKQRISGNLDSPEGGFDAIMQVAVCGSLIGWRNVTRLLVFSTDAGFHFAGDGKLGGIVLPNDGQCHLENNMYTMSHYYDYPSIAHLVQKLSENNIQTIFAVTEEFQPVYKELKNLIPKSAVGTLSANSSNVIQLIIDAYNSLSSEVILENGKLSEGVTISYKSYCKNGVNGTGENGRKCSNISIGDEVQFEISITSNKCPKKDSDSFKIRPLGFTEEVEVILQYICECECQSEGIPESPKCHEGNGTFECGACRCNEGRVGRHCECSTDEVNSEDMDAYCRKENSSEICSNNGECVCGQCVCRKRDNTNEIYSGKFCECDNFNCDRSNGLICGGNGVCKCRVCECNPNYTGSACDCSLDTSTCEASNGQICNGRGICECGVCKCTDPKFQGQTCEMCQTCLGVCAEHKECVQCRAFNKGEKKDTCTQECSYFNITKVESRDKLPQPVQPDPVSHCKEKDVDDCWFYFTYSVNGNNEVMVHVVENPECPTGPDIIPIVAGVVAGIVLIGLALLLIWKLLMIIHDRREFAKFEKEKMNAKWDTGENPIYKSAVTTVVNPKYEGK
Chain of Integrin beta-1 (Homo sapiens) + Integrin alpha-4 (Homo sapiens) (P13612 whole entry, looked up): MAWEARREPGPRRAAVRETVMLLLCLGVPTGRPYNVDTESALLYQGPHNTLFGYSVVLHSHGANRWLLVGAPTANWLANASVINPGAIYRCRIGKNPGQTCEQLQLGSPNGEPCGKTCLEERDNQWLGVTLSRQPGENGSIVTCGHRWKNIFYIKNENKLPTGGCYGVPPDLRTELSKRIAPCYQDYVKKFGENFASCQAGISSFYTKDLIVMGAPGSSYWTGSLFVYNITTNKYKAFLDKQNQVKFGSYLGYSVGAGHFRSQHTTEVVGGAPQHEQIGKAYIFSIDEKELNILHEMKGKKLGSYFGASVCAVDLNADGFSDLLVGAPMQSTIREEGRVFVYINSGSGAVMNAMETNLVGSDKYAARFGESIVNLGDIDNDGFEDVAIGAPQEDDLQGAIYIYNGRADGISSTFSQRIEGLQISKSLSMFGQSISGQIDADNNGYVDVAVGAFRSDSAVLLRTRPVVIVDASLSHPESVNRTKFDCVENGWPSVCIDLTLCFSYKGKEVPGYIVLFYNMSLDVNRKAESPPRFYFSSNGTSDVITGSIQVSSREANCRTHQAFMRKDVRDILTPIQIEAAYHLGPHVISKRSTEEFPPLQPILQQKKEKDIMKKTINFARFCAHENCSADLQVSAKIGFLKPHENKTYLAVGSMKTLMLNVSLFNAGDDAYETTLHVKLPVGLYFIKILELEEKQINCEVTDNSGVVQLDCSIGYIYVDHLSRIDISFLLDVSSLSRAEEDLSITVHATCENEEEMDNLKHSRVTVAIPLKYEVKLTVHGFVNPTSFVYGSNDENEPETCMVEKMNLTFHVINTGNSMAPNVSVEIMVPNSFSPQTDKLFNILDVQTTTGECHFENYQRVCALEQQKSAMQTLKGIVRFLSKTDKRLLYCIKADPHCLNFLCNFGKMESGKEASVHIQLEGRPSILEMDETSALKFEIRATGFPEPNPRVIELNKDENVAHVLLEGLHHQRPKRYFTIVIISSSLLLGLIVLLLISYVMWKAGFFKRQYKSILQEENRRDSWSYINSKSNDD
Chain of Botulinum neurotoxin type A (Clostridium botulinum) (P0DPI0 whole entry, looked up): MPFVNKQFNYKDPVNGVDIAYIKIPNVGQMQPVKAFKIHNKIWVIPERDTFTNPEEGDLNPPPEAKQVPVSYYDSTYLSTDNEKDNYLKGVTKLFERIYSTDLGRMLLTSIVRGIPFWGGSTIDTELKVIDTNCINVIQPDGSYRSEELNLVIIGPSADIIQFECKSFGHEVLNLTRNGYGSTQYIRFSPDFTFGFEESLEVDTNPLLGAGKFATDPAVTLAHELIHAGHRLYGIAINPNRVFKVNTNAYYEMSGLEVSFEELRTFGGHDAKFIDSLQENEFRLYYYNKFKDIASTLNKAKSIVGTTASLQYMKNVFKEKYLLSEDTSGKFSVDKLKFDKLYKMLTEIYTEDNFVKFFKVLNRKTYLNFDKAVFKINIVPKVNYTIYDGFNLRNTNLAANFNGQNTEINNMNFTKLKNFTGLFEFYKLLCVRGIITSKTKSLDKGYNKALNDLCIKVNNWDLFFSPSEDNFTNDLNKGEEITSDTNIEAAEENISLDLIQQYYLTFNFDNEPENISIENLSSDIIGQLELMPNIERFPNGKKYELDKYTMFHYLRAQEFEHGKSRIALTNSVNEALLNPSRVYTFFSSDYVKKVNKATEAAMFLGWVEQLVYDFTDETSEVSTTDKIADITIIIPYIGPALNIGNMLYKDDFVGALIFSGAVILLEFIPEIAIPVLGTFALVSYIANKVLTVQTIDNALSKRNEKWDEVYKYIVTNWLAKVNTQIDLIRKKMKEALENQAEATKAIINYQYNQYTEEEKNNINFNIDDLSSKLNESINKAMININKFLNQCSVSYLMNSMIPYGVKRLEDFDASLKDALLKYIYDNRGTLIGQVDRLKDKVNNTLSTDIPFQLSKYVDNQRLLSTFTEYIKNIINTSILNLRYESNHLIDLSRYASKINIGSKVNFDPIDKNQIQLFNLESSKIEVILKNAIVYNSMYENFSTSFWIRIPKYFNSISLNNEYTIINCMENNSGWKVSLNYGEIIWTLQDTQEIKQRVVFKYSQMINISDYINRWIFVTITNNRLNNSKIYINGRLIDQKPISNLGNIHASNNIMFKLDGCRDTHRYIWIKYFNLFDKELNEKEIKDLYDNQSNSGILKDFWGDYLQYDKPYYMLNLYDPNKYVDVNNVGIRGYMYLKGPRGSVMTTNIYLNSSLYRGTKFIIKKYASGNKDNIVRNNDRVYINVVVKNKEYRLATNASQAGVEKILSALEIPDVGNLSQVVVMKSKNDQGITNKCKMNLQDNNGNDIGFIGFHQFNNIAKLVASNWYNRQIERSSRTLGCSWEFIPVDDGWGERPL
Chain of Lethal factor (Bacillus anthracis) (P15917 whole entry, looked up): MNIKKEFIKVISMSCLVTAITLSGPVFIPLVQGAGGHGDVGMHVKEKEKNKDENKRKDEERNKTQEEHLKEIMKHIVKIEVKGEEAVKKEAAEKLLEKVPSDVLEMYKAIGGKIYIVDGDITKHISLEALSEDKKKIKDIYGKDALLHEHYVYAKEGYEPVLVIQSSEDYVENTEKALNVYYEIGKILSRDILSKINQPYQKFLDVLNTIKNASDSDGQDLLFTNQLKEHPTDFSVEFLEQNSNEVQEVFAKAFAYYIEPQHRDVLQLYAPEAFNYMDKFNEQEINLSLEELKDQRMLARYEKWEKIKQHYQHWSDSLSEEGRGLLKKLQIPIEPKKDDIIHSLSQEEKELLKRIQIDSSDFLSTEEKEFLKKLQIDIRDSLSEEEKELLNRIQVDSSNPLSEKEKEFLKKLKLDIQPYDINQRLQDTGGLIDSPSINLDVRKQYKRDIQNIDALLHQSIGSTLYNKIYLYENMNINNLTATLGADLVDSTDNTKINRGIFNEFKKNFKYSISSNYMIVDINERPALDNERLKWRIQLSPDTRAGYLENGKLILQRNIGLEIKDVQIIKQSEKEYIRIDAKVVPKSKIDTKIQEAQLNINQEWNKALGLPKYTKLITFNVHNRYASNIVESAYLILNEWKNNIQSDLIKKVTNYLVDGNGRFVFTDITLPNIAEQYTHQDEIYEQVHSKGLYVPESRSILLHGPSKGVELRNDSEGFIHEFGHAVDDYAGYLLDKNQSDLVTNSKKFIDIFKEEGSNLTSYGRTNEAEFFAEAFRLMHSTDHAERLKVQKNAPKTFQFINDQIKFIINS

CC(=O)Nc1cc([As](=O)(O)O)ccc1O
inactive: vesicle binding response [1] 170% | inhibition [2] 0.59% | superoxide response (% of plate) [3] 92.8% | aptamer binding inhibition [4] 0% | inhibition [5] -6.36% | response [6] 1.26% | binding (% of control) [7] 101% | inhibition [8] 1% | inhibition [9] -1.3% | inhibition [10] 5.5% | efflux inhibition (fraction of control) [11] 0 | inhibition [12] 6% | differentiation response [13] -0.06%
62.8%: double positive events [1]

C[C@]12CC[C@@H]3c4ccc(O)c(O)c4CC[C@H]3[C@@H]1CC[C@@H]2O
inactive: vesicle binding response [1] 107% | inhibition [2] 27.7% | superoxide response (% of plate) [3] 101% | aptamer binding inhibition [4] -1% | inhibition [5] 1.47% | response [6] -0.32% | binding (% of control) [7] 108% | inhibition [8] 0.2% | inhibition [9] -0.1% | inhibition [10] 2% | efflux inhibition (fraction of control) [11] -0.28 | inhibition [12] 7% | differentiation response [13] 3.03%
51%: double positive events [1]

CC(CCc1ccccc1)NC(C)C(O)c1ccc(O)cc1 (configuration not stated)
inactive: vesicle binding response [1] 166% | inhibition [2] -20.8% | superoxide response (% of plate) [3] 111% | aptamer binding inhibition [4] 1% | inhibition [5] 2.09% | response [6] 5.84% | binding (% of control) [7] 95.4% | inhibition [8] -3.5% | inhibition [9] -0.8% | inhibition [10] -0.5% | efflux inhibition (fraction of control) [11] -0.28 | inhibition [12] 10% | differentiation response [13] -16.4%
49%: double positive events [1]

c1cc(-c2ccncc2)ccn1
inactive: inhibition [8] 0.7% | inhibition [9] -1.9%

NCCc1ccc(O)cc1
inactive: vesicle binding response [1] 185% | inhibition [2] -2.82% | superoxide response (% of plate) [3] 94.8% | aptamer binding inhibition [4] 2% | inhibition [5] 5.64% | response [6] 5.09% | binding (% of control) [7] 107% | inhibition [8] 5.4% | inhibition [9] 0.3% | inhibition [10] -8.1% | efflux inhibition (fraction of control) [11] -0.09 | inhibition [12] -2% | differentiation response [13] -11.9%
60%: double positive events [1]

CC/C(=C\C=C\[C@@H]1C=C[C@@H]2CCC[C@H]2[C@@H]1C(=O)c1ccc[nH]1)[C@@H]1O[C@@H]([C@@H](C)C(=O)O)CC[C@@H]1C
60.2%: double positive events [1]
inactive: vesicle binding response [1] 275% | inhibition [2] -7.08% | superoxide response (% of plate) [3] 94% | aptamer binding inhibition [4] 2% | inhibition [5] 0.83% | response [6] -0.4% | binding (% of control) [7] 107% | inhibition [8] 1.9% | inhibition [9] 0.5% | inhibition [10] -4.4% | efflux inhibition (fraction of control) [11] 0 | inhibition [12] -1% | differentiation response [13] -4%
